In PubChem BioAssay (EPA / NIEHS):
The source made the active and inactive calls. How the source made its calls: active means hit-call score of the fitted dose curve at least 0.9, where 1 is the maximum; inactive means score below 0.9.

What was measured:
[1] = ATG_CRE_CIS: Attagene CIS-FACTORIAL HepG2 Assay for human cAMP Responsive Element (CRE) binding protein 3 (AID 2282926); details: HepG2 CRE cis-reporter, Attagene multiplexed mRNA; actives raise or lower the signal
Procedure, shortened: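 We dosed HepG2 cells bearing multiple cis-promoter reporter units for 24 h and measured reporter mRNA by RT-PCR with capillary electrophoresis detection. Bidirectional concentration-response fitting used DMSO as negative control.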

[2] = biological target: CCAAT/enhancer-binding protein beta (Homo sapiens) (UniProt P17676); experiment: ATG_C_EBP_CIS: Attagene CIS-FACTORIAL HepG2 Assay for human CCAAT/Enhancer Binding Protein (C/EBP) beta (AID 2282927); details: HepG2 Attagene cis-factorial transcription factor reporter; actives raise or lower the signal
CCAAT/enhancer-binding protein beta (Homo sapiens), sequence (P17676 whole entry, looked up): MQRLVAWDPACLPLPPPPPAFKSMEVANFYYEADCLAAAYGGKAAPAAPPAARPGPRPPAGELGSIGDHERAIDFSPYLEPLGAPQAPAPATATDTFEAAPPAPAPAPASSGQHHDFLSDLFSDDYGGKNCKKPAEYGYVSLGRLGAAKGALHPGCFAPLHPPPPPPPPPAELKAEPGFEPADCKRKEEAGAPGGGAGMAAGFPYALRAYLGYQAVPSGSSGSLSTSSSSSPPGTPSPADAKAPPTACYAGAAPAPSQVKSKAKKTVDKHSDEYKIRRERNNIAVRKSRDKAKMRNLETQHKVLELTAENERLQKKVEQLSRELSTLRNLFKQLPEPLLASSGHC
Procedure, shortened: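 Transiently transfected HepG2 (MRTU library, endogenous TF-driven promoters); 24 h dosing; total RNA → oligo(dT) RT → PCR → 6-FAM primer extension → HpaI digest → CE; fit bidirectionally vs DMSO.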

[3] = ATG_CMV_CIS: Attagene CIS-FACTORIAL HepG2 Assay for human CMV (Internal Marker) (AID 2282928); details: HepG2 CMV promoter reporter, transcription factor profiling; actives raise or lower the signal;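 further: endpoint acts as a background internal control marker rather than a target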
Procedure, shortened: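 CMV internal-marker background readout in transiently transfected HepG2 cells bearing cis-regulated reporter units. Reporter mRNA is measured 24 h after dosing by RT-PCR and capillary electrophoresis, with bidirectional fitting against DMSO.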

[4] = ATG_DR4_LXR_CIS: Attagene CIS-FACTORIAL HepG2 Assay for human Liver X Receptor (LXR), DR4 submotif (AID 2282929); details: HepG2 Attagene DR4 cis-reporter, mRNA transcription; actives raise or lower the signal
Procedure, shortened: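 HepG2 cells were transiently transfected with multiple cis-regulated reporter units and dosed for 24 hours. The DR4 reporter mRNA was quantified by RT-PCR, 6-FAM labelling and capillary electrophoresis. Bidirectional fits used DMSO as baseline.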

[5] = biological target: Aryl hydrocarbon receptor (Homo sapiens) (UniProt P35869); experiment: ATG_Ahr_CIS: Attagene CIS-FACTORIAL HepG2 Assay for human Aryl Hydrocarbon Receptor (Ahr) (AID 2282930); details: HepG2 AhR cis-factorial reporter transcription; actives raise or lower the signal
Aryl hydrocarbon receptor (Homo sapiens), sequence (P35869 whole entry, looked up): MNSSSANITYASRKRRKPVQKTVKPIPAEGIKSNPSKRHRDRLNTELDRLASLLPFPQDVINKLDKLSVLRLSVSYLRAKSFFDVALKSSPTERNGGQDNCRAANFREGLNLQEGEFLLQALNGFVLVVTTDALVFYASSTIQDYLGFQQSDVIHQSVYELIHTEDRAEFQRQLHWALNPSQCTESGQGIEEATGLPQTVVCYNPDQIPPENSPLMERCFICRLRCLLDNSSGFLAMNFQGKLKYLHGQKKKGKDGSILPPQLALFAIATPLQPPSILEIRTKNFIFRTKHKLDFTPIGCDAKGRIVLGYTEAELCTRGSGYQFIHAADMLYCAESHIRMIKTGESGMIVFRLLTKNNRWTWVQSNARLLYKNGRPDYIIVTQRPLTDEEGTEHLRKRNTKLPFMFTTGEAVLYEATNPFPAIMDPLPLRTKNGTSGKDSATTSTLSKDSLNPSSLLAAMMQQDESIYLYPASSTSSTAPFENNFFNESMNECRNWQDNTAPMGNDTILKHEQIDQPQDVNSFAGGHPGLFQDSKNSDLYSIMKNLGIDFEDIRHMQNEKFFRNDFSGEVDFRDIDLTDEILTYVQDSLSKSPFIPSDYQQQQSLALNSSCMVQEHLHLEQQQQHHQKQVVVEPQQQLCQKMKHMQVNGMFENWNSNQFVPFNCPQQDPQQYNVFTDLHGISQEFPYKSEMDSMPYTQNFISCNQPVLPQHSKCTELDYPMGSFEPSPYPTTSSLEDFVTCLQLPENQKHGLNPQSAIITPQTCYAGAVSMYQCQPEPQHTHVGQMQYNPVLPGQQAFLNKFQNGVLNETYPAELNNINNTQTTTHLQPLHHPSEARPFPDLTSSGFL
Procedure, shortened: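 Read-out: reporter mRNA quantified by RT-PCR with fluorescent primer extension and capillary electrophoresis. Human HepG2 liver cells carried transfected cis-promoter reporter units and were exposed to chemical for 24 h; gain or loss fitted relative to DMSO.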

[6] = ATG_AP_1_CIS: Attagene CIS-FACTORIAL HepG2 Assay for human Activator Protein 1 (AP-1) (AID 2282931); details: HepG2 Attagene cis-factorial AP-1 reporter mRNA; actives raise or lower the signal
Procedure, shortened: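 HepG2 cells transiently transfected with cis-element-driven reporter transcription units, dosed for 24 hours. Reporter mRNA measured by RT-PCR, 6-FAM labelling, HpaI digestion and capillary electrophoresis. Bidirectional fitting against DMSO baseline.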

[7] = ATG_AP_2_CIS: Attagene CIS-FACTORIAL HepG2 Assay for human Activator Protein 2 (AP-2) (AID 2282932); details: HepG2 AP-2 cis-reporter, Attagene transcription factor profiling; actives raise or lower the signal
Procedure, shortened: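 Multiplexed mRNA reporter assay in HepG2: cis-regulated units report endogenous factor activity after 24 h treatment. Fluorescence from capillary electrophoresis of RT-PCR products gives the signal, with DMSO as baseline.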

[8] = ATG_BRE_CIS: Attagene CIS-FACTORIAL HepG2 Assay for human Bone Morphogenetic Protein (BMP) Response Element (BRE) (AID 2282933); details: HepG2 BMP response element reporter, Attagene transcription factor profiling; actives raise or lower the signal
Procedure, shortened: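 HepG2 cells transiently transfected with CIS reporter units (endogenous TF activity, BMP response element), dosed 24 h. Reporter mRNA quantified by RT-PCR, fluorescent labelling and capillary electrophoresis; bidirectional fit vs DMSO baseline.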

[9] = biological target: Retinoic acid receptor alpha (Homo sapiens) (UniProt P10276); experiment: ATG_DR5_RAR_CIS: Attagene CIS-FACTORIAL HepG2 Assay for human Retinoic Acid Receptor Alpha (RARE), DR5 submotif (AID 2282934); details: HepG2 Attagene cis-factorial RARE DR5 reporter, mRNA; actives raise or lower the signal;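 on AC50: reporter responds to endogenous RAR alpha beta and gamma in HepG2 not RARA alone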
Retinoic acid receptor alpha (Homo sapiens), sequence (P10276 whole entry, looked up): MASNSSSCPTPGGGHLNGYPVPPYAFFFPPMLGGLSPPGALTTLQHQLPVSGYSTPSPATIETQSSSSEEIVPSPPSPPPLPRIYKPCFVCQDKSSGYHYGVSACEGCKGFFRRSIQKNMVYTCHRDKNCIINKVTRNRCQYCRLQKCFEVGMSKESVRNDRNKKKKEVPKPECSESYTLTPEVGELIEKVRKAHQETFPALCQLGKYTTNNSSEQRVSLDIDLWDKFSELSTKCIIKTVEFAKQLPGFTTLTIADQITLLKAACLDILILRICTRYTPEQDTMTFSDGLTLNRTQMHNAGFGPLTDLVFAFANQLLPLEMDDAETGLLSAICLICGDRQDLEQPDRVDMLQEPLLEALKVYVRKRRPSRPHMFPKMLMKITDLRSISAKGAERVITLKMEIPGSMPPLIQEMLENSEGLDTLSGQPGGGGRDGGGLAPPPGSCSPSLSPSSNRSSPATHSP
Procedure, shortened: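 Read-out: DR5-driven reporter transcript measured by RT-PCR, 6-FAM primer extension, HpaI digest and capillary electrophoresis. Human HepG2 liver cells carry transiently transfected cis-element reporter constructs; dosing lasts 24 h. Gain or loss of signal fitted against DMSO baseline.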

[10] = biological target: Transcription factor E2F1 (Homo sapiens) (UniProt Q01094); experiment: ATG_E2F_CIS: Attagene CIS-FACTORIAL HepG2 Assay for human E2F Transcription Factor 1 (AID 2282935); details: HepG2 Attagene cis-reporter, E2F reporter RNA transcripts; actives raise or lower the signal
Transcription factor E2F1 (Homo sapiens), sequence (Q01094 whole entry, looked up): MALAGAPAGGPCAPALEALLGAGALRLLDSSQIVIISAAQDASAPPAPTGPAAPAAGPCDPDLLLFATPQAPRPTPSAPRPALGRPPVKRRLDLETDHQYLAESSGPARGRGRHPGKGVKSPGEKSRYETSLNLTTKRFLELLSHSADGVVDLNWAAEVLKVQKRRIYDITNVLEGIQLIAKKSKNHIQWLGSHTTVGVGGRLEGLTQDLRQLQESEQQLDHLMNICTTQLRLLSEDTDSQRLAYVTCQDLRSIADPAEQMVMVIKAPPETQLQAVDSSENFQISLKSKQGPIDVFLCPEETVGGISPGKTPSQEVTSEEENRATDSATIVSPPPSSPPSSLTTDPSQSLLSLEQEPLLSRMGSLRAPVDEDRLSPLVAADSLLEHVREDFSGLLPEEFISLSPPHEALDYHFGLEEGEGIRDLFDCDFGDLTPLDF
Procedure, shortened: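 Measures reporter transcript levels via RT-PCR with capillary electrophoresis detection in HepG2 cells harboring cis-regulated reporter units; 24 h post-dose; bidirectional curve fitting with DMSO as baseline.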

[11] = ATG_E_Box_CIS: Attagene CIS-FACTORIAL HepG2 Assay for human Enhancer Box (E-box) (AID 2282936); details: HepG2 E-box cis-reporter transcription, actives raise or lower the signal
Procedure, shortened: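 First, HepG2 cells receive multiple cis-regulated reporter constructs by transient transfection. Next, chemicals are applied for 24 h. Finally, reporter mRNA is quantified via RT-PCR and capillary electrophoresis, with DMSO as baseline.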

[12] = ATG_M_61_CIS: Attagene CIS-FACTORIAL HepG2 Assay for M61 Transcription Factor (Internal Marker) (AID 2282937); details: HepG2 Attagene CIS-FACTORIAL M61 internal marker reporter; actives raise or lower the signal
Procedure, shortened: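 HepG2 cells transiently transfected with multiplexed cis-promoter reporter units reporting endogenous transcription factor activity, measured 24 h after dosing. Reporter mRNA quantified by RT-PCR and capillary electrophoresis; bidirectional fit against DMSO baseline.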

[13] = ATG_EGR_CIS: Attagene CIS-FACTORIAL HepG2 Assay for human Early Growth Response 1 (EGR1) (AID 2282938); details: HepG2 Attagene CIS-FACTORIAL EGR reporter mRNA; actives raise or lower the signal
Procedure, shortened: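 HepG2 cells transiently transfected with cis-element-driven multiplexed reporter units, dosed for 24 h. EGR1-element reporter mRNA quantified by RT-PCR, 6-FAM labelling, HpaI digestion and capillary electrophoresis; bidirectional fit versus DMSO.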

[14] = ATG_M_19_CIS: Attagene CIS-FACTORIAL HepG2 Assay for M19 Transcription Factor (Internal Marker) (AID 2282939); details: HepG2 Attagene CIS-FACTORIAL M19 internal marker reporter; actives raise or lower the signal
Procedure, shortened: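 HepG2 cells transiently transfected with cis-regulated multiplexed reporter units, dosed 24 h. Reporter mRNA quantified by RT-PCR and capillary electrophoresis; internal background marker fitted bidirectionally versus DMSO.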

[15] = ATG_Ets_CIS: Attagene CIS-FACTORIAL HepG2 Assay for human Erythroblast Transformation Specific (ETS) (AID 2282941); details: HepG2 ETS cis-reporter transcription, actives raise or lower the signal
Procedure, shortened: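 HepG2 cells transfected with multiple cis-regulated reporter units measuring endogenous ETS-driven transcription, 24 h after dosing. Reporter mRNA quantified by RT-PCR with capillary electrophoresis; bidirectional fit relative to DMSO.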

[16] = biological target: Hepatocyte nuclear factor 3-beta (Homo sapiens) (UniProt Q9Y261); experiment: ATG_FoxA2_CIS: Attagene CIS-FACTORIAL HepG2 Assay for human Forkhead box A2 (FOXA2) (AID 2282942); details: HepG2 cis-reporter transcription factor activity, 24 h; actives raise or lower the signal
Hepatocyte nuclear factor 3-beta (Homo sapiens), sequence (Q9Y261 whole entry, looked up): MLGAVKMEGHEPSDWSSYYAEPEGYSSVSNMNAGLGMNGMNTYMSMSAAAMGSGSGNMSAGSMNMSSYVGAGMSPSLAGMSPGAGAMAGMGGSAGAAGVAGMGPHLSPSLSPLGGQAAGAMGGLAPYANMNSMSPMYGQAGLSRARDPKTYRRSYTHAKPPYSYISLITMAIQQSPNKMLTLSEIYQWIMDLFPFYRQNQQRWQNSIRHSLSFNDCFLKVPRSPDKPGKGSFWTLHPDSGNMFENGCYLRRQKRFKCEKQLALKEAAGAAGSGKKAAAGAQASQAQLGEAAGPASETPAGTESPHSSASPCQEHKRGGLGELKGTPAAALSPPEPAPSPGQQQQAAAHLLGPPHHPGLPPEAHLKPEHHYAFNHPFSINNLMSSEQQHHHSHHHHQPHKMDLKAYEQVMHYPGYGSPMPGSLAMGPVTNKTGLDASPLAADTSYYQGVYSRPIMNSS
Procedure, shortened: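 HepG2 transiently transfected with a multiplexed cis-promoter reporter library read endogenous FOXA2 activity. After 24 h compound exposure, reporter mRNA was quantified by RT-PCR, HpaI digestion and capillary electrophoresis. Bidirectional fit against DMSO.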

[17] = ATG_FoxO_CIS: Attagene CIS-FACTORIAL HepG2 Assay for human Forkhead box O (FoxO) (AID 2282943); details: HepG2 Attagene cis-reporter, FoxO element, mRNA; actives raise or lower the signal
Procedure, shortened: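 Read-out: fluorescence of 6-FAM-labelled reporter cDNA fragments resolved by capillary electrophoresis. Transiently transfected HepG2 cells were dosed for 24 h; activity fitted in both directions relative to DMSO controls.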

[18] = ATG_GATA_CIS: Attagene CIS-FACTORIAL HepG2 Assay for human GATA Binding Protein (AID 2282944); details: HepG2 GATA cis-element reporter, Attagene multiplex mRNA; actives raise or lower the signal
Procedure, shortened: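 HepG2 cells transiently transfected with multiplexed cis-element reporter units measure endogenous GATA activity; after 24 h compound exposure, reporter mRNA quantified by RT-PCR and capillary electrophoresis. Changes fitted in both directions vs DMSO.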

[19] = ATG_GLI_CIS: Attagene CIS-FACTORIAL HepG2 Assay for human Zinc Finger Protein GLI1 (AID 2282945); details: HepG2, Attagene cis-factorial reporter mRNA, GLI element; actives raise or lower the signal
Procedure, shortened: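 Transiently transfected HepG2 cells report endogenous transcription factor activity via cis-element-driven reporter units. After 24 h compound exposure, reporter mRNA was measured by RT-PCR with capillary electrophoresis; bidirectional fitting against DMSO baseline.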

Measured: AC50

Cc1c(Cl)cccc1[N+](=O)[O-]
inactive: all assays above

CCc1ccc(O)c(OC)c1
inactive: all assays above

OCc1cccc(Oc2ccccc2)c1
inactive: all assays above

COC(C)(C)CCCC(C)CC=O (stereo not drawn)
inactive: all assays above

CN(C)c1cccc(O)c1
active: [5] 7.57 µM
inactive: all other assays above

C[C@H]1O[C@@H](O[C@H]2[C@@H](O)C[C@H](O[C@H]3[C@@H](O)C[C@H](O[C@H]4CC[C@@]5(C)[C@H](CC[C@@H]6[C@@H]5C[C@@H](O)[C@]5(C)[C@@H](C7=CC(=O)OC7)CC[C@]65O)C4)O[C@@H]3C)O[C@@H]2C)C[C@H](O)[C@@H]1O
active: [1] 0.0776 µM | [2] 0.0593 µM | [3] 2.56 µM | [4] 0.11 µM | [7] 0.0857 µM | [13] 0.163 µM | [15] 0.145 µM | [17] 0.202 µM | [18] 0.335 µM
inactive: all other assays above

O=C(CC(=O)c1ccccc1)c1ccccc1
inactive: [4] | [7] | [8] | [10] | [12] | [14] | [15] | [16] | [17]
active: [1] 51.1 µM | [2] 70.4 µM | [3] 47.2 µM | [5] 25.9 µM | [6] 80.1 µM | [9] 62.5 µM | [11] 42.5 µM | [13] 100 µM | [18] 171 µM | [19] 157 µM
